From PubChem BioAssay (NCI)
The panel holds about 83,000 compounds, 20% with a hit somewhere; the sample as a whole holds those more often.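 Interpretation: 100, growth as untreated; towards 0, rising growth inhibition; 0, no net growth; 0 to -100, cell death. Compounds scoring below 10 were considered active.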 Calls of active or inactive are those of the source.

How the values were obtained:
Test in all cases: NCI-60 one-dose screen, 48 h (100 = growth as untreated, 0 = no growth, -100 = all killed)
Conditions in all cases: 10 µM unless noted
NCI-H23 lung = tested on: NCI-H23 lung
NCI-H226 lung = tested on: NCI-H226 lung
NCI-H322M lung = tested on: NCI-H322M lung
HOP-62 NSCLC = tested on: HOP-62 NSCLC
NCI-H460 lung = tested on: NCI-H460 lung
HOP-92 NSCLC = tested on: HOP-92 NSCLC
NCI-H522 lung = tested on: NCI-H522 lung
A549/ATCC NSCLC = tested on: A549/ATCC NSCLC
786-0 renal = tested on: 786-0 renal
COLO 205 colon = tested on: COLO 205 colon

Measured: growth

O=C(Nc1ccc2ncnc(Nc3ccc(Oc4cccc(F)c4)c(Cl)c3)c2c1)c1ccc(CNCCO)cc1
active: NCI-H460 lung -61.4% | 786-0 renal -4.01% | COLO 205 colon -54.5%
inactive: NCI-H23 lung 73.7% | NCI-H226 lung 91.6% | NCI-H322M lung 39.9% | HOP-62 NSCLC 54.7% | HOP-92 NSCLC 62.5% | NCI-H522 lung 26.9% | A549/ATCC NSCLC 48.6%

CCN(CC)S(=O)(=O)c1cccc([N+](=O)[O-])c1
inactive: NCI-H23 lung 102% | NCI-H226 lung 85.3% | NCI-H322M lung 104% | HOP-62 NSCLC 74.5% | NCI-H460 lung 99.5% | HOP-92 NSCLC 87.9% | NCI-H522 lung 72.3% | A549/ATCC NSCLC 65.3% | 786-0 renal 89.4% | COLO 205 colon 102%

CN(C)CCCn1c2c(c3ccc(-c4ccn[nH]4)cc3c1=O)C(=O)c1ccccc1-2
inactive: NCI-H23 lung 21.6% | NCI-H322M lung 81.9% | HOP-92 NSCLC 34.1% | NCI-H522 lung 25.9% | COLO 205 colon 43%
active: NCI-H226 lung 6.87% | HOP-62 NSCLC 5.59% | NCI-H460 lung 1.55% | A549/ATCC NSCLC 0.619% | 786-0 renal 2.46%

COc1ccc(/C=C\c2nc3ccccc3s2)cc1OP(=O)(O)O
inactive: NCI-H23 lung 43.4% | NCI-H226 lung 66.3% | NCI-H322M lung 59.8% | HOP-62 NSCLC 49.3% | NCI-H460 lung 20.7% | HOP-92 NSCLC 90.2% | NCI-H522 lung 12.5% | A549/ATCC NSCLC 42.3% | 786-0 renal 64.7% | COLO 205 colon 112%

CC1(C)CN(c2cnc(C(=O)Nc3cc(F)cc4cccnc34)cn2)CCN1
inactive: NCI-H23 lung 88.8% | NCI-H226 lung 92.7% | NCI-H322M lung 85.4% | HOP-62 NSCLC 91.8% | NCI-H460 lung 82.5% | HOP-92 NSCLC 64.6% | NCI-H522 lung 41% | A549/ATCC NSCLC 92.5% | 786-0 renal 78.9% | COLO 205 colon 19.7%

O=C(CSc1nc2sc3c(c2c(=O)n1Cc1ccccc1)CCCC3)N1CCN(c2ccccc2)CC1
inactive: NCI-H23 lung 90.9% | NCI-H226 lung 94.6% | NCI-H322M lung 89.4% | HOP-62 NSCLC 88.3% | NCI-H460 lung 103% | HOP-92 NSCLC 103% | NCI-H522 lung 81.1% | A549/ATCC NSCLC 73% | 786-0 renal 103% | COLO 205 colon 112%

C=C1C(=O)O[C@H]2[C@H]1CC/C(COC(=O)NCCc1c[nH]c3ccc(Cl)cc13)=C\CC[C@@]1(C)O[C@@H]21
inactive: NCI-H23 lung 13.8% | NCI-H226 lung 30.7% | NCI-H322M lung 81.6% | HOP-62 NSCLC 64.6% | NCI-H460 lung 17.5% | A549/ATCC NSCLC 56.5%
active: HOP-92 NSCLC -71% | NCI-H522 lung -80.1% | 786-0 renal -78.7% | COLO 205 colon -70.9%

O=C(CCN1CCCC1)Nc1ccc2c(Nc3ccccc3)c3ccccc3nc2c1
active: NCI-H322M lung 7.35% | NCI-H460 lung -60.7% | NCI-H522 lung -33.7% | COLO 205 colon -37.4%
inactive: NCI-H23 lung 22.1% | NCI-H226 lung 41.9% | HOP-62 NSCLC 12.1% | HOP-92 NSCLC 14.3% | A549/ATCC NSCLC 10.1% | 786-0 renal 10.1%

CCc1nc(C)cn1C(=O)OCc1nc2nc(Cl)nc(N3CCOCC3)c2[nH]1
inactive: NCI-H23 lung 28.9% | NCI-H322M lung 64.2% | HOP-62 NSCLC 47.9% | NCI-H460 lung 13.9% | A549/ATCC NSCLC 15.1%
active: NCI-H226 lung -75% | HOP-92 NSCLC -50.2% | NCI-H522 lung -75.5% | 786-0 renal -77.4% | COLO 205 colon -84.5%

COC(=O)Nc1ccc(NC(=O)OC)cc1
inactive: NCI-H23 lung 97.6% | NCI-H226 lung 96.7% | NCI-H322M lung 100% | HOP-62 NSCLC 77.7% | NCI-H460 lung 106% | HOP-92 NSCLC 84.7% | NCI-H522 lung 73.6% | A549/ATCC NSCLC 69.7% | 786-0 renal 93.3% | COLO 205 colon 111%

O=C1c2cccnc2C(=O)c2nc3cc(N4CCN(C5CC5)CC4)ccc3nc21
active: NCI-H23 lung -56.5% | NCI-H226 lung -49.1% | NCI-H322M lung -96.7% | HOP-62 NSCLC -56.6% | NCI-H460 lung -54.1% | NCI-H522 lung -50.5% | A549/ATCC NSCLC -53.3% | COLO 205 colon -68.3%
inactive: HOP-92 NSCLC 62.5% | 786-0 renal 28.1%

Cc1ccc(-c2csc(/N=C3\C(=O)Nc4ccccc43)n2)cc1
active: NCI-H460 lung 8.52% | HOP-92 NSCLC -16.1% | NCI-H522 lung -57.6% | COLO 205 colon -15.6%
inactive: NCI-H23 lung 23.5% | NCI-H226 lung 62.1% | NCI-H322M lung 47.1% | HOP-62 NSCLC 25.3% | A549/ATCC NSCLC 23% | 786-0 renal 14.7%

CS(=O)(=O)c1ccc(-c2cc3c(oc2=O)-c2ccccc2OC3O)cc1 (stereo not given)
inactive: NCI-H23 lung 90.3% | NCI-H226 lung 74.7% | NCI-H322M lung 107% | HOP-62 NSCLC 94.9% | NCI-H460 lung 91.7% | HOP-92 NSCLC 38.1% | NCI-H522 lung 92.7% | A549/ATCC NSCLC 104% | 786-0 renal 88.7% | COLO 205 colon 114%

Clc1cc(Cl)cc(N2N=C(c3cccc(Nc4ccncc4)c3)CC2c2ccc(Br)cc2)c1 (stereo not given)
active: NCI-H460 lung -81.8% | COLO 205 colon -40.5%
inactive: NCI-H23 lung 64.4% | NCI-H226 lung 85.7% | NCI-H322M lung 73.1% | HOP-62 NSCLC 33.7% | HOP-92 NSCLC 65.8% | NCI-H522 lung 69.7% | A549/ATCC NSCLC 19.1% | 786-0 renal 105%

CCCCCCc1nc2nc(Cl)c(Cl)nc2[nH]1
active: HOP-92 NSCLC -13.8%
inactive: NCI-H23 lung 34.8% | NCI-H226 lung 63.2% | NCI-H322M lung 96% | HOP-62 NSCLC 88.1% | NCI-H460 lung 52.7% | NCI-H522 lung 32.6% | A549/ATCC NSCLC 53.2% | 786-0 renal 65.8% | COLO 205 colon 102%

CC(=O)c1c[nH]c2ccc(-c3ccnc(Nc4ccc(NC(=O)C5CCCC5)c(CN5CCOCC5)c4)n3)cc12
active: NCI-H23 lung -36.4% | NCI-H226 lung -0.452% | NCI-H322M lung -11.5% | HOP-62 NSCLC 2.51% | NCI-H460 lung -60.6% | HOP-92 NSCLC -5.65% | NCI-H522 lung -17.9% | A549/ATCC NSCLC 4.82% | 786-0 renal 0.29% | COLO 205 colon -31.9%

O=S(=O)(NCCNc1nccc(-c2c(-c3ccc(F)c(O)c3)nc3occn23)n1)c1ccccc1
inactive: NCI-H23 lung 55.1% | NCI-H226 lung 92.1% | NCI-H322M lung 72.7% | HOP-62 NSCLC 76.9% | NCI-H460 lung 29.7% | HOP-92 NSCLC 43.7% | NCI-H522 lung 55.2% | A549/ATCC NSCLC 45.8% | 786-0 renal 88.5% | COLO 205 colon 40.6%

Nc1cc(N)c2cccnc2c1O
inactive: NCI-H23 lung 35.5% | NCI-H226 lung 89.8% | NCI-H322M lung 78% | HOP-62 NSCLC 69.5% | NCI-H460 lung 15.2% | HOP-92 NSCLC 72.3% | NCI-H522 lung 67.2% | A549/ATCC NSCLC 63% | 786-0 renal 89.8% | COLO 205 colon 102%

C=C1C(=O)O[C@H]2[C@H]1CC/C(COC(=O)CCCCCC(=O)OC/C1=C/CC[C@@]3(C)O[C@H]3[C@H]3OC(=O)C(=C)[C@@H]3CC1)=C\CC[C@@]1(C)O[C@@H]21
inactive: NCI-H226 lung 52% | NCI-H322M lung 86.3% | HOP-62 NSCLC 85.6% | NCI-H460 lung 76.4% | A549/ATCC NSCLC 80.6%
active: NCI-H23 lung 9.16% | HOP-92 NSCLC -1.51% | NCI-H522 lung -72.5% | 786-0 renal 7.09% | COLO 205 colon -38.4%

CCN(CC)CCSCCCNc1c(C)cnc2cc(Cl)ccc12
inactive: NCI-H23 lung 89.8% | NCI-H226 lung 100% | NCI-H322M lung 90.8% | HOP-62 NSCLC 85.2% | NCI-H460 lung 96.8% | HOP-92 NSCLC 81.6% | NCI-H522 lung 102% | A549/ATCC NSCLC 95.9% | 786-0 renal 82.7% | COLO 205 colon 61.4%

COc1ccc(-c2nc(N/N=C/c3cccc(Br)c3)nc(N3CCOCC3)c2C#N)cc1
inactive: NCI-H23 lung 103% | NCI-H226 lung 75.8% | NCI-H322M lung 88.5% | HOP-62 NSCLC 79.1% | NCI-H460 lung 31.8% | HOP-92 NSCLC 82% | NCI-H522 lung 70.6% | A549/ATCC NSCLC 62.2% | 786-0 renal 35.6% | COLO 205 colon 40.8%
